# Test results taken from PMC7862700, “An all-to-all approach to the identification of sequence-specific readers for epigenetic DNA modifications on cytosine”.
# Columns and labels:
# Assay in all cases: DAPPL (digital affinity profiling via proximity ligation, sequencing); 10 mM Tris-HCl pH 7.5, 50 mM NaCl, 1 mM DTT, 4% glycerol, room temperature, 30 min; GST-TFs on glutathione beads, 16-mer random dsDNA library, 0.1% formaldehyde crosslink after washing; high values mean tight binding
# [1] = target: T1, FEV (Homo sapiens, UniProt Q99581 1-238); conditions: protein: recombinant; tags: N-terminal GST; dsDNA, one strand shown
# T1 sequence: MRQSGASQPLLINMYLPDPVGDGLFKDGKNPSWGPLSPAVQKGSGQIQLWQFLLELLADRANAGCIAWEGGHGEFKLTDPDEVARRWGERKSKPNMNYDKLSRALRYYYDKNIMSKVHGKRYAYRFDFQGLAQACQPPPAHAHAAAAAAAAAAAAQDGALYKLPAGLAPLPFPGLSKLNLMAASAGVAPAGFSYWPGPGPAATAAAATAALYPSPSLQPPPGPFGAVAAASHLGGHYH
# How it was run: (§1)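 Binding signal is each hexamer's read frequency for a factor divided by its frequency in the tag-only sample. The factors were GST-fused human transcription factors from yeast, captured on glutathione beads, DNA-barcoded and pooled with that sample. Pools were incubated with 200 nmole of a random double-stranded 16-mer DNA library in Tris/NaCl/DTT/glycerol buffer at room temperature for 30 min, then washed, crosslinked with 0.1% formaldehyde, proximity-ligated with BsaI/T4 ligase (1 h, 37 °C), PCR-amplified and sequenced on an Illumina NextSeq500.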
# [2] = target: ETV5 (Homo sapiens, UniProt P41161 1-510); conditions: protein: recombinant; tags: N-terminal GST; dsDNA, one strand shown
# Chain of ETV5 (P41161 whole entry): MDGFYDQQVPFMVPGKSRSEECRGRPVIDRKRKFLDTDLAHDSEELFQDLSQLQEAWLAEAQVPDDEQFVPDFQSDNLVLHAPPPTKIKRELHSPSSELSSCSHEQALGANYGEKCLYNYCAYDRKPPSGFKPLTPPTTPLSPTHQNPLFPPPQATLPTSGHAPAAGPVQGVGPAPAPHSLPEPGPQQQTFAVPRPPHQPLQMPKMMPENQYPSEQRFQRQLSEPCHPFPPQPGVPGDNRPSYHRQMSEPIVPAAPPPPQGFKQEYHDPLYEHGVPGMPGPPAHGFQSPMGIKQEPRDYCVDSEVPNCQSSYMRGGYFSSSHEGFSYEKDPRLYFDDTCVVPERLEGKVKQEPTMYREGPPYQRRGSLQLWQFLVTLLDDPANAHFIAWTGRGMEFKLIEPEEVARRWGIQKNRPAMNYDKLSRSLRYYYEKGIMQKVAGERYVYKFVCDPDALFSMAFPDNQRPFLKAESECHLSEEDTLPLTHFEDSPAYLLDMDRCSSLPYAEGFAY
# How it was run: as §1
# [3] = target: HSF1 (Homo sapiens, UniProt Q00613 1-529); conditions: protein: recombinant; tags: N-terminal GST; chain copies: 3; dsDNA, one strand shown
# Chain of HSF1 (Q00613 whole entry): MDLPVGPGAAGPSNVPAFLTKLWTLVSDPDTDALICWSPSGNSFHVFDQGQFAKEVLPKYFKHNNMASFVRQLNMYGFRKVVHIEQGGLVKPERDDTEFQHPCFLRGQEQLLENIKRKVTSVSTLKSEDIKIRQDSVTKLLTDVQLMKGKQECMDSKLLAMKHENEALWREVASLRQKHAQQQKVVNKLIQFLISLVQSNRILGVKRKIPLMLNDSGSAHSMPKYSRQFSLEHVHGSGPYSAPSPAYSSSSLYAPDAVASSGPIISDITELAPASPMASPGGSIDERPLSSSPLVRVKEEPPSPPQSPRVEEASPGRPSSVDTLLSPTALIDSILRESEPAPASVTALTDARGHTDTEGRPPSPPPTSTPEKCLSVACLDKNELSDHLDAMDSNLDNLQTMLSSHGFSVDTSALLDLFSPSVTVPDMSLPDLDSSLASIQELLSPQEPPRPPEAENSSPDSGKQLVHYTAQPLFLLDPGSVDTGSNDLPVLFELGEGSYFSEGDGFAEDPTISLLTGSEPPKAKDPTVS
# How it was run: as §1
# [4] = target: T2, SPIC (Homo sapiens, UniProt Q8N5J4 1-248); conditions: protein: recombinant; tags: N-terminal GST; dsDNA, one strand shown
# T2 sequence: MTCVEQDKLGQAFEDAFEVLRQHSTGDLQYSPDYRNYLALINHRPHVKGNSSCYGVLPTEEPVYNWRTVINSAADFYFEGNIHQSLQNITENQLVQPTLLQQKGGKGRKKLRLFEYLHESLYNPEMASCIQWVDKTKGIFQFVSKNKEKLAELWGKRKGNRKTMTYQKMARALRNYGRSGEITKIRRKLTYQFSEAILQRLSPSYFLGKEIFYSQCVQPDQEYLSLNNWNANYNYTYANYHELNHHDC
# How it was run: as §1
# [5] = target: ELF4 (Homo sapiens, UniProt Q99607 1-663); conditions: protein: recombinant; tags: N-terminal GST; dsDNA, one strand shown
# Chain of ELF4 (Q99607 whole entry): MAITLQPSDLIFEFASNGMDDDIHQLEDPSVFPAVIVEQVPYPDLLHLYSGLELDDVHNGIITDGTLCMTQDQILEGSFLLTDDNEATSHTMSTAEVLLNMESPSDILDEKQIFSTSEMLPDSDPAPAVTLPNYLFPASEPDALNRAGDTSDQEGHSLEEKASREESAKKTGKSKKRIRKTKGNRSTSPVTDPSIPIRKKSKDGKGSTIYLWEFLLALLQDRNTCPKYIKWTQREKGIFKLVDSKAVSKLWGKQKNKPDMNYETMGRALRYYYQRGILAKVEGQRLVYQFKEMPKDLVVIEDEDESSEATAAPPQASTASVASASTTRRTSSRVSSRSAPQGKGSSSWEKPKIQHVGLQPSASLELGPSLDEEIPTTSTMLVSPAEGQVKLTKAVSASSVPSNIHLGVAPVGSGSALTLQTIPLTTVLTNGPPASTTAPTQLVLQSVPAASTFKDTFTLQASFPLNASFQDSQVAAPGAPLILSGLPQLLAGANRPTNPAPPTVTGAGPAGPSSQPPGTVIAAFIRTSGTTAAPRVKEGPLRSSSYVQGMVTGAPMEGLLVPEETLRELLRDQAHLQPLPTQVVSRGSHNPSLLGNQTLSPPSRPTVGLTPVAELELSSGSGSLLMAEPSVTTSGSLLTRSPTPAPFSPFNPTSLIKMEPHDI
# How it was run: as §1
# [6] = target: T3, ELK4 (Homo sapiens, UniProt P28324-2 1-405); conditions: protein: recombinant; tags: N-terminal GST; dsDNA, one strand shown
# T3 sequence: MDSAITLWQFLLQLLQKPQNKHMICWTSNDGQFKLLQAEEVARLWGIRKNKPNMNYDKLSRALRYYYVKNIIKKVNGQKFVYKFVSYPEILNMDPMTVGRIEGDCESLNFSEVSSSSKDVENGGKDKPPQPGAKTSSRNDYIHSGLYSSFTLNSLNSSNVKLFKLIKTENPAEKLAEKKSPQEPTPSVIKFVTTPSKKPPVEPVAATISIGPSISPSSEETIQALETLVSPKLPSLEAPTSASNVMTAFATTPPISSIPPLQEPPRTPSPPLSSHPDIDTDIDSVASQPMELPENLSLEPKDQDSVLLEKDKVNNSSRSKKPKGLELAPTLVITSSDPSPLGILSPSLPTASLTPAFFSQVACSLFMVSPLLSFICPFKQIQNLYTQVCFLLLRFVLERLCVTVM
# How it was run: as §1
# [7] = target: T4, ETV2 (Homo sapiens, UniProt O00321 1-342); conditions: protein: recombinant; tags: N-terminal GST; dsDNA, one strand shown
# T4 sequence: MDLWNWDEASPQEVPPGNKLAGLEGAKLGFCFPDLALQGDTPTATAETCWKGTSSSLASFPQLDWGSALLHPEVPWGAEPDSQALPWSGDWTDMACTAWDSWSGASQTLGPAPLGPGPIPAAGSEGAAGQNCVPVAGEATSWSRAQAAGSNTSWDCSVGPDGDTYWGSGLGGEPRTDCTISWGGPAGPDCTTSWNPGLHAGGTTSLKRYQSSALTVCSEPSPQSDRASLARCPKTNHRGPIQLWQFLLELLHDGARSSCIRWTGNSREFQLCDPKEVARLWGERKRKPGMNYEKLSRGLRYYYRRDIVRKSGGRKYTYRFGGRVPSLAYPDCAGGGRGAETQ
# How it was run: as §1
# [8] = target: T5, ELF3 (Homo sapiens, UniProt P78545 1-371); conditions: protein: recombinant; tags: N-terminal GST; dsDNA, one strand shown
# T5 sequence: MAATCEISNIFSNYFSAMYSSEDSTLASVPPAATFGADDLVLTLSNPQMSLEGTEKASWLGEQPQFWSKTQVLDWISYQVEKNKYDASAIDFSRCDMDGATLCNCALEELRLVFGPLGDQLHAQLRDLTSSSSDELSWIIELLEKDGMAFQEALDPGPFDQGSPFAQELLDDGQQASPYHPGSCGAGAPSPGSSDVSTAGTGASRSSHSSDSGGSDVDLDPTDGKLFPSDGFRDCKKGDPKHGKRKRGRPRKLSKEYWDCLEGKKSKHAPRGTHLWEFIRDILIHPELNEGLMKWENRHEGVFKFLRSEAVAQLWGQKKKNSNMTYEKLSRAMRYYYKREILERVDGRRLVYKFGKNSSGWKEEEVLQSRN
# How it was run: as §1
# [9] = target: CRX (Homo sapiens, UniProt O43186 1-299); conditions: protein: recombinant; tags: N-terminal GST; dsDNA, one strand shown
# Chain of CRX (O43186 whole entry): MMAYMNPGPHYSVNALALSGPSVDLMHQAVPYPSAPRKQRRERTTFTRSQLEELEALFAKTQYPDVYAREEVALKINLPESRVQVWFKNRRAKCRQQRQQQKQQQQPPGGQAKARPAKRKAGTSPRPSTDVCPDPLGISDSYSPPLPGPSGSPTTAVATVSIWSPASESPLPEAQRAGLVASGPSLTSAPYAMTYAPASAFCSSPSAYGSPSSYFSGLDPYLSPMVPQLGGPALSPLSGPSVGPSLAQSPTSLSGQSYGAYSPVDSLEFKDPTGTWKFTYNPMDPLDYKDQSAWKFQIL
# How it was run: as §1
# [10] = target: ETV1 (Homo sapiens, UniProt P50549 1-477); conditions: protein: recombinant; tags: N-terminal GST; dsDNA, one strand shown
# Chain of ETV1 (P50549 whole entry): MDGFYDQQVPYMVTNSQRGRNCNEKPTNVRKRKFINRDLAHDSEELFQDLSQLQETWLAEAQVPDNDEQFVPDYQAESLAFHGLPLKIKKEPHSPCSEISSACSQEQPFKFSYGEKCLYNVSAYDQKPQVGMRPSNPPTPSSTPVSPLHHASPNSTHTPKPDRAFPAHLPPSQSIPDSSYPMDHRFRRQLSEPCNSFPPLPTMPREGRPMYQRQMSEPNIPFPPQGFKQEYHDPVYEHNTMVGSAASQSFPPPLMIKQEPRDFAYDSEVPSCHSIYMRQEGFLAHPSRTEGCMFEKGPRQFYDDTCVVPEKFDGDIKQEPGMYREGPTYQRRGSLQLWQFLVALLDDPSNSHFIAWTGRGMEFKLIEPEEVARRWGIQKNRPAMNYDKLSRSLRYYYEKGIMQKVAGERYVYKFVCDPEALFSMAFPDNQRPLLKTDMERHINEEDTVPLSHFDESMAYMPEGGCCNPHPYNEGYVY
# How it was run: as §1
# [11] = target: T6, ERF (Homo sapiens, UniProt P50548 1-548); conditions: protein: recombinant; tags: N-terminal GST; dsDNA, one strand shown
# T6 sequence: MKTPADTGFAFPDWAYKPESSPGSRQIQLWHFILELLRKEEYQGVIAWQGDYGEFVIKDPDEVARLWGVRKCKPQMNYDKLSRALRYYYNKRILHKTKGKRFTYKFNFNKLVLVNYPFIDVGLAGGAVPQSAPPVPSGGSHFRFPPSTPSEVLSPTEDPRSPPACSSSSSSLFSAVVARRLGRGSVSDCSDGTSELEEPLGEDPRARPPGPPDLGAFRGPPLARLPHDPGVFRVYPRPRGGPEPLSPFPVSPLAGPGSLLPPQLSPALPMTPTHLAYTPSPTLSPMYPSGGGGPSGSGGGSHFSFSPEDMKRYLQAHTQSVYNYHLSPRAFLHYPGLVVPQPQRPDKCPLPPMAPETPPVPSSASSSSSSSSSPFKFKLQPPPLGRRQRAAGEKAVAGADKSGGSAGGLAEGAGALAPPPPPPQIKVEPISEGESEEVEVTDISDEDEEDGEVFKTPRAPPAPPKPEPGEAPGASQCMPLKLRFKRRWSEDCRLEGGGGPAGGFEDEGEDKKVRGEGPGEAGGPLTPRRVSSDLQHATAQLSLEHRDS
# How it was run: as §1
# [12] = target: T7, ETV3L (Homo sapiens, UniProt Q6ZN32 1-361); conditions: protein: recombinant; tags: N-terminal GST; dsDNA, one strand shown
# T7 sequence: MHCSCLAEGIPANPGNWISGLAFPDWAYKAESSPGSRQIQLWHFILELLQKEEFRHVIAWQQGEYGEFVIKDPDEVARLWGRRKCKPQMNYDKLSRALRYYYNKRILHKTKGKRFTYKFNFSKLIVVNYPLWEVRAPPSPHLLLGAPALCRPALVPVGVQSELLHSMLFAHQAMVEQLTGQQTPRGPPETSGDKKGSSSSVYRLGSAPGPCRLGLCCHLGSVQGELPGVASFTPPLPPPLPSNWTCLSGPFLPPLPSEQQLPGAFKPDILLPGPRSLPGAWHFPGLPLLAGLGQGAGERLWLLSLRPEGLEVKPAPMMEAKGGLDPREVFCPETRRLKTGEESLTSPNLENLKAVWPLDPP
# How it was run: as §1
# [13] = target: T8, ETS2 (Homo sapiens, UniProt P15036 1-469); conditions: protein: recombinant; tags: N-terminal GST; dsDNA, one strand shown
# T8 sequence: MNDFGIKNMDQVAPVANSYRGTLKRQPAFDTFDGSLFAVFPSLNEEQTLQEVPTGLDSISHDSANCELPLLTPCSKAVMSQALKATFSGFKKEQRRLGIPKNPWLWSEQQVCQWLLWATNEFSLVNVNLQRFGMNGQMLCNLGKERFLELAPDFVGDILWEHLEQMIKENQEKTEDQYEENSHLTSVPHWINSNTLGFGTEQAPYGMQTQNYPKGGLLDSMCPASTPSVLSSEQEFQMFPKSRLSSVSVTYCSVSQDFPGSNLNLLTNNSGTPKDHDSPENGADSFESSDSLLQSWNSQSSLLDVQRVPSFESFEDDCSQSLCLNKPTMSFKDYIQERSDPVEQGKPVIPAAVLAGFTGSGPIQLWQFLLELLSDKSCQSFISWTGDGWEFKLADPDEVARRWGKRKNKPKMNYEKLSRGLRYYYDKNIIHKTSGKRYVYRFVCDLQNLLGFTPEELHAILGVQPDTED
# How it was run: as §1
# [14] = target: T9, SPDEF (Homo sapiens, UniProt O95238 1-335); conditions: protein: recombinant; tags: N-terminal GST; dsDNA, one strand shown
# T9 sequence: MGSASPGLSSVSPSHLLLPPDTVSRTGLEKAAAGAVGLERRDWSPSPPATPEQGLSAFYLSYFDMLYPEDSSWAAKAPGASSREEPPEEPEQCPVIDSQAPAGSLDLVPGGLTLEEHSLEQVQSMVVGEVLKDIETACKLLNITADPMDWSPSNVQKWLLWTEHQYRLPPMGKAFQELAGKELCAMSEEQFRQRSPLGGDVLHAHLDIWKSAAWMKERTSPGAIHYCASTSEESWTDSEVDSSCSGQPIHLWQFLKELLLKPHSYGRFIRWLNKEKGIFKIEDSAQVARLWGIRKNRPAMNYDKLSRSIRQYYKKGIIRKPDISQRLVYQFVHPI
# How it was run: as §1
# [15] = target: T10, ETV7 (Homo sapiens, UniProt Q9Y603 1-341); conditions: protein: recombinant; tags: N-terminal GST; dsDNA, one strand shown
# T10 sequence: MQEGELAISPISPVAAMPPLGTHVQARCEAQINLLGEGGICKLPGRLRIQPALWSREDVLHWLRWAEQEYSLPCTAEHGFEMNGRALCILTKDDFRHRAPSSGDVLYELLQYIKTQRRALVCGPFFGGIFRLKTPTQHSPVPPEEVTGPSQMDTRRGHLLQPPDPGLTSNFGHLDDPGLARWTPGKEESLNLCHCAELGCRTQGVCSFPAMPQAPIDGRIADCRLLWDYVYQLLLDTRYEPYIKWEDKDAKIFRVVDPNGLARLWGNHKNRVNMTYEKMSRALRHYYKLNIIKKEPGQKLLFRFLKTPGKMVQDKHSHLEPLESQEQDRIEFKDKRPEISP
# How it was run: as §1
# [16] = target: T11, ELF5 (Homo sapiens, UniProt Q9UKW6-2 1-255); conditions: protein: recombinant; tags: N-terminal GST; dsDNA, one strand shown
# T11 sequence: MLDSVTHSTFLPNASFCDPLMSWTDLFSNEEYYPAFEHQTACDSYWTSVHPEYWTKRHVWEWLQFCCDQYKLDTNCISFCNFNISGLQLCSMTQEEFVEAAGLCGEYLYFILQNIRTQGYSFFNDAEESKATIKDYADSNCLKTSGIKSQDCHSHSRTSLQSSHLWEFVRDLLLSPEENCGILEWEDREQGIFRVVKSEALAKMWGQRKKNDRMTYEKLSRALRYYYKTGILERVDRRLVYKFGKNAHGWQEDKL
# How it was run: as §1
# [17] = target: T12, ETV3 (Homo sapiens, UniProt P41162-2 1-143); conditions: protein: recombinant; tags: N-terminal GST; dsDNA, one strand shown
# T12 sequence: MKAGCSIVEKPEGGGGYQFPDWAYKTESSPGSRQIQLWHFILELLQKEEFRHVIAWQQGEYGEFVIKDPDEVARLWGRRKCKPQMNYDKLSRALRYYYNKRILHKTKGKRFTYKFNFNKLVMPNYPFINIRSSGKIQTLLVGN
# How it was run: as §1
# [18] = target: ETV6 (Homo sapiens, UniProt P41212 1-452); conditions: protein: recombinant; tags: N-terminal GST; dsDNA, one strand shown
# Chain of ETV6 (P41212 whole entry): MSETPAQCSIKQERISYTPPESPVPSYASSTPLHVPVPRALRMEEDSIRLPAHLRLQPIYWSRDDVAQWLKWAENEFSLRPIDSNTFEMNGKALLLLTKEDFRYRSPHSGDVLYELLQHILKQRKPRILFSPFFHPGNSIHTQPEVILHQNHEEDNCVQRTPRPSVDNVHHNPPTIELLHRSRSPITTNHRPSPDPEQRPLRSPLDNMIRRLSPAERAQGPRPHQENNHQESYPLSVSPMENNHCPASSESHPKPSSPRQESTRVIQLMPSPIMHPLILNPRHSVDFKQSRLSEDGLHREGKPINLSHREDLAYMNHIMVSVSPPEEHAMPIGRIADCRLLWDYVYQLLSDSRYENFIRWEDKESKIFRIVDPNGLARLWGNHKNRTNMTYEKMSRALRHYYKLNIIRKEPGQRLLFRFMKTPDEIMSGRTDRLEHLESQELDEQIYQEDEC
# How it was run: as §1
sequence,measurement,setting,value
CTCCTA,binding signal,[1],"1.32 fold enrichment (6-mer frequency, TF over GST control)"
same,binding signal,[2],"1.28 fold enrichment (6-mer frequency, TF over GST control)"
same,binding signal,[3],"1.39 fold enrichment (6-mer frequency, TF over GST control)"
same,binding signal,[4],"1.49 fold enrichment (6-mer frequency, TF over GST control)"
same,binding signal,[5],"1.44 fold enrichment (6-mer frequency, TF over GST control)"
same,binding signal,[6],"1.46 fold enrichment (6-mer frequency, TF over GST control)"
same,binding signal,[7],"1.24 fold enrichment (6-mer frequency, TF over GST control)"
same,binding signal,[8],"1.31 fold enrichment (6-mer frequency, TF over GST control)"
same,binding signal,[9],"1.49 fold enrichment (6-mer frequency, TF over GST control)"
same,binding signal,[10],"1.29 fold enrichment (6-mer frequency, TF over GST control)"
same,binding signal,[11],"1.49 fold enrichment (6-mer frequency, TF over GST control)"
same,binding signal,[12],"1.36 fold enrichment (6-mer frequency, TF over GST control)"
same,binding signal,[13],"1.32 fold enrichment (6-mer frequency, TF over GST control)"
same,binding signal,[14],"1.34 fold enrichment (6-mer frequency, TF over GST control)"
same,binding signal,[15],"1.37 fold enrichment (6-mer frequency, TF over GST control)"
same,binding signal,[16],"1.41 fold enrichment (6-mer frequency, TF over GST control)"
same,binding signal,[17],"1.23 fold enrichment (6-mer frequency, TF over GST control)"
same,binding signal,[18],"1.29 fold enrichment (6-mer frequency, TF over GST control)"
